Compound activity as filed in PubChem.
In the library only some 8.3% were active in any assay of this set; here they are far more common.
VP16 counter = counter-screen for ROR gamma inhibitors: Gal4-VP16 reporter; Drosophila S2 Gal4-VP16 UAS-luciferase, luminescence, 20 h; 3.5% of 310,000 active; Potency, µM (top dose mostly 53.6 µM), actives largely listed as inhibitors;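 further: Gal4-VP16 expression switched on by copper sulfate through the metallothionein promoter; nearly all actives have a fitted effect of over 50% in size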
Giardia kill = Giardia lamblia killing. 0.15% of 340,000 active. AID 540267. activity change, % at 7.66 µM, hits read low. Giardia lamblia trophozoite viability; in the data active means activity change below about -80%; inconclusive means between about -30% and that limit;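 further: parasites exposed to compound for two days anaerobically before the ATP read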
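Giardia lamblia trophozoites (100 cells/well) were incubated with compounds for 48 h at 37 deg C under anaerobic conditions. Viability was read as ATP content by one-step luminescence after 15-30 min at room temperature.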
MCF10A rerep = induces DNA re-replication in MCF 10a normal breast cells | MCF 10A DNA re-replication, Hoechst nuclear intensity, 48 h | Potency, µM (doses to about 46.1 µM), actives largely listed as activators | 2.9% of 350,000 active; further: nearly all actives have a fitted effect of over 50% in size
RORg inh = blocks mouse ROR gamma transcriptional activity | Potency, µM (titrated, usually from 53.6 µM), hits mostly inhibitors | 5.4% of 310,000 active | AID 2551 | Drosophila S2 Gal4-RORgamma UAS-luciferase reporter, 20 h; further: nearly all actives have a fitted effect of over 60% in size
Target sequence (P51450 whole entry, looked up, the tested form may be a part): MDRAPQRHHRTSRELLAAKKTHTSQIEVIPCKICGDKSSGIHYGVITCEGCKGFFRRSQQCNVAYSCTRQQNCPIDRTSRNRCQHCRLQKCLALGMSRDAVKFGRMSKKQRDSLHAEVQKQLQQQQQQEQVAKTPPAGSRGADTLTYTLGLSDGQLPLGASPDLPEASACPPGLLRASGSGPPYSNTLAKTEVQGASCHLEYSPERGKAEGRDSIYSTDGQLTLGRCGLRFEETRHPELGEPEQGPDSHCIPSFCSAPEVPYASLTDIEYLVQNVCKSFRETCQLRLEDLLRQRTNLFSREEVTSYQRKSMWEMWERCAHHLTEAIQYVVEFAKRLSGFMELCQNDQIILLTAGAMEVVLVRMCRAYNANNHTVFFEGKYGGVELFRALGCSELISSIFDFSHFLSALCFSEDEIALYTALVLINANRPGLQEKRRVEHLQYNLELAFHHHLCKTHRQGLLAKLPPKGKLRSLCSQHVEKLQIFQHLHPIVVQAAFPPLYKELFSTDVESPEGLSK
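Stably transfected Drosophila Schneider cells are the test system, with ROR gamma fused to Gal4 and luciferase under UAS control; luminescence is read after 20 hr of 700 uM copper sulfate induction at ambient temperature.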
SW480 rereplic = induces DNA re-replication in SW480 colon adenocarcinoma cells | SW480 DNA re-replication, Hoechst DNA content imaging, 48 h | Potency, µM (series often up to 46.1 µM), usual class: activators | 1.8% of 340,000 active; further: nearly all actives have a fitted effect of over 55% in size
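250 cells/well; 23 nL cpd via pin tool; 48 hr, 37 C, 5% CO2; Hoechst 40 min; imager read of total nuclear intensity, ex 405/em 500-530 nm.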
BCR signal inh = inhibitors of chronic active B-cell receptor signaling; ABC-DLBCL IkBa-CBG/CBR reporter, luminescence ratio, 4 h; Potency, µM (highest dose often 46.1 µM), most hits filed as inhibitors; 0.05% of 340,000 active; active means well fitted inhibition curve with a large enough effect in the signal ratio, with a control signal flat, not every such curve was filed as active; inconclusive means small, poorly fitted or top-dose-only effect, or effect the other way, or a change in a side signal; the % refers to the signal ratio
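TMD8 human ABC-DLBCL cells with doxycycline-inducible IκBα–green luciferase fusion and unfused red luciferase, in 0.5% FBS medium; compounds up to 46 uM, 4 h at 37C. Green/red luminescence ratio, filter-overlap corrected, fitted to concentration-response curves.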
Hits are given with their value; – = inactive; ? = inconclusive; · = not tested or not shown; [ ] = remark or other dose. Unless noted, the call rests on the fitted dose curve; in most records, active means well fitted curve in the direction sought with a large enough effect; inconclusive means small, poorly fitted or top-dose-only effect, or another doubt; inactive means no such curve, though single readings can be large; an effect the other way counts as inactive or inconclusive.

SMILES	VP16 counter	Giardia kill	MCF10A rerep	RORg inh	SW480 rereplic	BCR signal inh
CCOC(=O)C(Cc1ccc(O)cc1)NC(=O)CCc1c[nH]c2ccccc12 (configuration not stated)	–	–	–	–	–	–
CCCC(=O)Nc1ccc(NC(=O)c2cc3ccccc3o2)c(OC)c1	–	–	?	?	–	?
COc1ccc(C(=O)NC(=S)Nc2ccc3c4c(cccc24)CC3)cc1OC	?	–	?	7.9µM	–	?
COc1cccc(-n2ccnc2SCC(=O)N2CCCc3ccccc32)c1	–	–	–	–	–	–
O=C(/C=C/c1cccc([N+](=O)[O-])c1)n1cnc2ccccc21	–	–	3.7µM	11µM	5.8µM	?
CS(=O)(=O)N(CC(=O)NCc1ccccc1Cl)C1CCCCC1	–	–	–	?	21µM	–
Cc1ccc(Nc2c(-c3ccc(C)o3)nc3cccc(C)n23)cc1	·	–	·	·	·	·
CCOc1ccc(S(=O)(=O)N/N=C\c2ccc3c(c2)OCO3)cc1	–	–	–	–	–	–
CC(C)(C)c1ccc2c(c1)OC(C(=O)N/N=C\c1ccccn1)CO2 (configuration not stated)	17.8µM	–	?	?	–	?
O=C(NC(=S)Nc1ccccc1[N+](=O)[O-])c1ccco1	?	–	–	7.9µM	–	–
COc1cccc(NC(=O)Nc2cc(C(=O)NC(C)C)ccc2N2CC3CC(C2)c2cccc(=O)n2C3)c1 (configuration not stated)	–	–	–	–	–	–
CC1CC(C)(C)NC(=S)N1CCC(=O)N1CCc2ccccc2C1 (configuration not stated)	?	–	–	16µM	–	–
CC(=C/c1ccccc1)/C=N/NC(=O)c1ccc2nc[nH]c2c1	–	–	?	–	–	–
O=C(CCC(=O)N/N=C/c1cc(Cl)cc(Cl)c1O)NCc1ccccc1	?	–	?	?	?	–
Cc1ccc(S(=O)(=O)CC(CN2CCCCC2)N2CCCCC2)cc1 (configuration not stated)	–	–	?	2.8µM	–	?
CCc1cccc(C)c1NS(=O)(=O)Cc1ccccc1	–	–	?	–	–	–
O=C(CC1CC2CCC1C2)NCCc1ccc(Cl)cc1 (configuration not stated)	?	–	–	–	–	–
COc1ccc(-c2cc(=O)c3c(O)c(OC)c(O)cc3o2)cc1	10µM	?	–	?	?	?
COc1cc(-c2ccc3sc(-c4ccsc4)c(C#CCO)c3c2)cc(OC)c1OC	·	–	12µM	·	–	?
COc1cc2oc3cc(C#Cc4ccc(N)cc4)ccc3c(=O)c2cc1OC	·	–	9.2µM	·	9.2µM	·
O=C(NCc1cccnc1)c1cccc(S(=O)(=O)Nc2ccc(F)cc2)c1	·	–	–	·	–	–
COCCn1c(C)cc(/C=C2\NC(=S)N(C)C2=O)c1C	?	?	–	?	–	–
CCCCNc1ncnc2c1cnn2-c1ccc(Cl)cc1	–	–	?	–	8.2µM	?
CC1CC(C)CN(C(=O)COC(=O)/C=C/c2cccc([N+](=O)[O-])c2)C1 (configuration not stated)	·	–	–	·	?	–
CN(C)C(=O)c1c(NC(=O)c2ccccc2)sc2c1CCC2	–	–	–	–	–	?
CCCC(=O)NC(c1ccc(OC)cc1)c1c(O)ccc2ccccc12 (configuration not stated)	–	–	3.7µM	–	21µM	?
O=C1C=C(NCc2ccc(Cl)cc2Cl)C2(CCCCC2)O1	–	–	9.2µM	–	?	–
Cc1ccc(C(=O)Nc2cccc(C(=O)O)c2)cc1	17.8µM	?	–	5.01µM	–	?
COc1ccc(OC)c(/C=N/NC(=O)CCN2CCN(C(c3ccccc3)c3ccccc3)CC2)c1	?	–	15µM	10µM	–	–
